Results filed as inconclusive are left out. Calls of active or inactive are those of the source. Unless noted, the call rests on the fitted dose curve; in most records, active means well fitted curve in the direction sought with a large enough effect; inconclusive means small, poorly fitted or top-dose-only effect, or another doubt; inactive means no such curve, though single readings can be large; an effect the other way counts as inactive or inconclusive.
Experiments:
[1] = target: Cytochrome P450 1A2 (Homo sapiens) (UniProt P05177); test: p450-cyp1a2 (AID 410; calls by dose curve; further: potency means the concentration at half of the fitted maximal effect)
Summary of the method: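 Read-out is luminescence from luciferin produced by CYP1A2 demethylation of Luciferin-ME (100uM, at Km). Detection reagent stopped the 60 min NADPH-dependent reaction; signals were normalized to 57 uM furafylline.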

[2] = target: Glucocorticoid receptor (Homo sapiens) (UniProt P04150); test: GR-GFP Redistribution (AID 450;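 active means compounds whose dose series gives a full or clear partial fitted curve of increased nuclear translocation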; further: potency means the concentration at half of the fitted maximal effect); conditions: U2OS GR-GFP nuclear translocation, laser cytometry, 2 h
[3] = target: Glucocorticoid receptor (Homo sapiens) (UniProt P04150); test: GR-EFC Redistribution (AID 451; calls by dose curve; further: potency means the concentration at half of the fitted maximal effect); conditions: CHO-K1 GR-EFC translocation, beta-gal luminescence, 2 h
Summary of the method: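 CHO-K1 cells stably expressing nuclear-localized β-gal enzyme acceptor and GR fused C-terminally to the enzyme donor fragment; ligand-driven nuclear translocation restores β-gal by complementation. Compounds titrated up to 46 uM final, 2 h at 37 °C; luminescence read.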

[4] = target: Mitogen-activated protein kinase 10 (Mus musculus) (UniProt Q61831); test: JNK3 AlphaScreen Assay (AID 530; active means well fitted curve in either direction with a large enough effect, not every such curve was filed as active;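 further: kinase came from lysate of stimulated human HepG2 cells; signal reports phosphorylation of biotinylated GST-cJun 1-79 at Ser73 with 10 µM ATP; on the % scale 0 is the no-effect control and ±100 the full control effect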)
Summary of the method: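 Biotinylated GST-cJun(1-79) served as substrate for JNK3 in HepG2 lysates stimulated with IL-1beta and TNF-alpha. ATP was 10 uM final, pH 7.6. Ser73 phosphorylation was quantified by AlphaScreen (680 nm excitation).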

[5] = target: Cytochrome P450 2C9 (Homo sapiens) (UniProt P11712); test: qHTS Assay for Inhibitors and Substrates of Cytochrome P450 2C9 (AID 883); further: potency means the concentration at half of the fitted maximal effect; nearly all actives have a fitted effect of over 60% in size
Summary of the method: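 A luminogenic readout tracked human CYP2C9 (10nM) converting deoxyluciferin (100uM, at KM) in 25mM KPO4 during 60 min at 37C with regenerated NADPH. Values normalized to 57uM sulphaphenazole as complete inhibition.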

[6] = target: Cytochrome P450 3A4 (Homo sapiens) (UniProt P08684); test: qHTS Assay for Inhibitors and Substrates of Cytochrome P450 3A4 (AID 884); further: potency means the concentration at half of the fitted maximal effect; nearly all actives have a fitted effect of over 50% in size
Summary of the method: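 Luminescent readout of luciferin produced by CYP3A4 (20 nM) dealkylation of Luciferin-PPXE, 25 uM (its KM). NADPH-driven reaction ran 60 min at RT after 10 min compound preincubation; data scaled to 57 uM ketoconazole as 100% inhibition.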

[7] = target: Cytochrome P450 3A4 (Homo sapiens) (UniProt P08684); test: qHTS Assay for Activators of Cytochrome P450 3A4 (AID 885); further: nearly all actives have a fitted effect of over 65% in size
Summary of the method: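 Using 20nM recombinant human CYP3A4 in potassium phosphate (200mM), substrate Luciferin-PPXE at 25uM, luminescent luciferin detection followed a 60-min RT NADPH reaction; data scaled to 57 uM ketoconazole.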

[8] = target: Dual specificity protein kinase CLK4 (Homo sapiens) (UniProt Q9HAZ1); test: qHTS Assay for Inhibitors of CDC-like Kinase 4 (Kinase-Glo Assay) (AID 1770); further: nearly all actives have a fitted effect of over 65% in size; further: potency means the concentration at half of the fitted maximal effect
Summary of the method: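 25 nM Clk4 with 100 uM RS repeat peptide and 1 uM ATP (final) in Tris pH7.5, 10 mM MgCl2, 4.5 h at room temperature. Remaining ATP measured by Kinase-Glo luciferase luminescence.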

[9] = target: Dual specificity protein kinase CLK4 (Homo sapiens) (UniProt Q9HAZ1); test: qHTS Assay for Inhibitors of CDC-like Kinase 4 (ADP-Glo Assay) (AID 1771); further: nearly all actives have a fitted effect of over 70% in size; further: potency means the concentration at half of the fitted maximal effect
Summary of the method: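 In this ADP-Glo format, 1 uM ATP and 100 uM RS peptide served as substrates for 25 nM Clk4 in Mg2+/EGTA/DTT/Triton buffer; reactions ran 1 hr at room temperature before luminescent ADP quantification.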

[10] = target: Dual specificity protein kinase CLK4 (Homo sapiens) (UniProt Q9HAZ1); test: qHTS Assay for Inhibitors of CDC-like Kinase 4 (ADP-FP Assay) (AID 1795);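 further: recombinant human CLK4 phosphorylating RS repeat peptide at 1 µM ATP; on the % scale 0 is the no-effect control and ±100 the full control effect; nearly all actives have a fitted effect of over 60% in size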
Summary of the method: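 Recombinant Clk4 (6.25 nM) phosphorylated 100 uM RS repeat peptide with 1 uM ATP in 25 mM Tris pH 7.5, 10 mM MgCl2, 0.5 mM EGTA, 2.5 mM DTT, 0.01% Triton X-100 for 1 h. ADP was detected by Transcreener ADP2 competitive fluorescence polarization after 30 min at room temperature.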

[11] = target: Ubiquitin carboxyl-terminal hydrolase 1 (Homo sapiens) (UniProt O94782); test: Inhibitors of USP1/UAF1: Pilot qHTS (AID 504865);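 further: rhodamine fluorescence freed from ubiquitin-rhodamine substrate followed over time; top concentration of the series differs between compounds; on the % scale 0 is the no-effect control and ±100 the full control effect; nearly all actives have a fitted effect of over 35% in size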
Summary of the method: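 USP1/UAF1 complex at 1 nM preincubated 15 min at room temperature with compound, then Ub-Rho substrate added at 150 nM final. Fluorescence (480/540 nm) read kinetically in 50 mM HEPES pH 7.8, 0.5 mM EDTA, 1 mM TCEP, 0.1 mg/ml BSA, 0.01% Tween-20.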

[12] = Primary qHTS for small molecule stabilizers of the endoplasmic reticulum resident proteome: Secreted ER Calcium Modulated Protein (SERCaMP) assay (AID 1508630); further: on the % scale 0 is the no-effect control and ±100 the full control effect
Summary of the method: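 The SH-SY5Y reporter protocol was run at 3 concentrations up to 38.3 uM (primary) or 11 concentrations (follow-up): 16 h compound, 100 nM thapsigargin for 4 h, then extracellular luciferase luminescence.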

[13] = target: Lysosomal acid glucosylceramidase (Homo sapiens) (UniProt P04062); test: Glucocerebrosidase-p2 (AID 348; in the data active means potency below about 10 µM; further: potency means the concentration at half of the fitted maximal effect); conditions: purified GBA, blue fluorogenic substrate, 40 min
Summary of the method: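 Normal human glucocerebrosidase (0.2 nM) with blue fluorogenic substrate (80 uM final) in citrate/phosphate pH 5.9 with 10mM sodium taurocholate, 0.01% tween-20; 40 min RT, NaOH/glycine stop; fluorescence Ex 365/Em 440; AC50 from a titration from 0.6 nM upwards.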

[14] = AP1 Signaling Pathway (AID 357; active means well fitted curve in either direction with a large enough effect, not every such curve was filed as active; further: on the % scale 0 is the no-effect control and ±100 the full control effect); conditions: ME-180 AP-1-bla reporter, EGF-induced, beta-lactamase ratio, 5 h; at 7.69 µM (top of the series) unless noted
Summary of the method: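 AP-1-bla ME-180 cells with beta-lactamase reporter under AP-1 response element, stimulated with EC50 EGF; compounds titrated, 5 hours at 37 degrees Celsius. CCF4 read at 460/530 nm ratio; positive and negative modulators judged by AC50.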

[15] = NFAT Signaling Pathway (AID 444; active means well fitted curve in either direction with a large enough effect, not every such curve was filed as active;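 further: carbachol stimulus at about its EC50 of 1 µM final; on the % scale 0 is the no-effect control and ±100 the full control effect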); conditions: Jurkat NFAT-bla M1, carbachol, beta-lactamase ratio, 5 h; at 7.69 µM (top of the series) unless noted
Summary of the method: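 Jurkat cells carrying an NFAT-driven β-lactamase reporter and co-transfected muscarinic M1 receptor were treated with compound plus carbachol (1 uM final, an EC50 level) for 5 h at 37 °C. CCF4 loading followed for 1 h at RT; 460/530 nm ratio gave %activity.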

[16] = Stat Signaling Pathway (AID 446; active means well fitted curve in either direction with a large enough effect, not every such curve was filed as active); conditions: ME-180 SIE beta-lactamase reporter, IL-6 stimulated, 5 h; at 7.69 µM (top of the series) unless noted
Summary of the method: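 Overnight-plated ME-180 cells bearing a STAT Inducible Element beta-lactamase reporter; 5 h co-exposure to compound and 40 pM IL-6; values normalized to 300 pM IL-6 and 125 nM JAK inhibitor controls.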

[17] = target: 3',5'-cyclic-AMP phosphodiesterase 4B (Homo sapiens) (UniProt Q07343); test: qHTS Assay for Inhibitors of PDE-IV (AID 607; active means well fitted activation curve with a large enough effect in the main read-out, with a control signal flat, not every such curve was filed as active; further: % of control where 0% means no effect)
Summary of the method: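 Live HEK293 cells with a modified cyclic nucleotide-gated (CNG) channel report intracellular cAMP via membrane-potential dye fluorescence (ex 535/em 590 nm). Endogenous PDE-IV was targeted. Compounds were tested at up to 22.9 uM final; RO 20-1724 100 uM served as control.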

[18] = target: Cytochrome P450 2C19 (Homo sapiens) (UniProt P33261); test: qHTS Assay for Inhibitors and Substrates of Cytochrome P450 2C19 (AID 899); further: potency means the concentration at half of the fitted maximal effect; nearly all actives have a fitted effect of over 60% in size
Summary of the method: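 NADPH-dependent conversion of Luciferin-H EGE (10uM, at KM) by 5nM enzyme in 50mM KPO4, 60 min at 37C following 10 min compound preincubation. Stopped with luciferin detection buffer; luminescence read after 20 min.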

[19] = target: Cytochrome P450 2D6 (Homo sapiens) (UniProt P10635); test: qHTS Assay for Inhibitors and Substrates of Cytochrome P450 2D6 (AID 891); further: potency means the concentration at half of the fitted maximal effect; nearly all actives have a fitted effect of over 60% in size
Summary of the method: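 Luminescent read-out of luciferin formed by 5 nM human CYP2D6 demethylating 30 uM Luciferin-ME EGE (Km level) over 60 min at room temperature after NADPH regeneration addition. Data normalized to full inhibition by 1.43 uM quinidine.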

[20] = qHTS Assay for Identification of Small Molecule Agonists for Hypoxia Response Element Signaling Pathway (AID 914; active means well fitted activation curve with a large enough effect in the signal ratio, with a control signal flat, not every such curve was filed as active; the % refers to the signal ratio; further: potency means the concentration at half of the fitted maximal effect); conditions: ME-180 (cervical carcinoma) HRE-bla reporter, beta-lactamase ratio, CoCl2, 17 h; activation: hits give high values
Summary of the method: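 qHTS titration; ME-180 HRE-bla cells; EC50 CoCl2 co-treatment, 17 h at 37 degrees Celsius; CCF4 dye, ex 405nm, em 460nm and 530nm; %Activity from ratio; AC50.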

Chain of 3',5'-cyclic-AMP phosphodiesterase 4B (Homo sapiens) (Q07343 whole entry, looked up): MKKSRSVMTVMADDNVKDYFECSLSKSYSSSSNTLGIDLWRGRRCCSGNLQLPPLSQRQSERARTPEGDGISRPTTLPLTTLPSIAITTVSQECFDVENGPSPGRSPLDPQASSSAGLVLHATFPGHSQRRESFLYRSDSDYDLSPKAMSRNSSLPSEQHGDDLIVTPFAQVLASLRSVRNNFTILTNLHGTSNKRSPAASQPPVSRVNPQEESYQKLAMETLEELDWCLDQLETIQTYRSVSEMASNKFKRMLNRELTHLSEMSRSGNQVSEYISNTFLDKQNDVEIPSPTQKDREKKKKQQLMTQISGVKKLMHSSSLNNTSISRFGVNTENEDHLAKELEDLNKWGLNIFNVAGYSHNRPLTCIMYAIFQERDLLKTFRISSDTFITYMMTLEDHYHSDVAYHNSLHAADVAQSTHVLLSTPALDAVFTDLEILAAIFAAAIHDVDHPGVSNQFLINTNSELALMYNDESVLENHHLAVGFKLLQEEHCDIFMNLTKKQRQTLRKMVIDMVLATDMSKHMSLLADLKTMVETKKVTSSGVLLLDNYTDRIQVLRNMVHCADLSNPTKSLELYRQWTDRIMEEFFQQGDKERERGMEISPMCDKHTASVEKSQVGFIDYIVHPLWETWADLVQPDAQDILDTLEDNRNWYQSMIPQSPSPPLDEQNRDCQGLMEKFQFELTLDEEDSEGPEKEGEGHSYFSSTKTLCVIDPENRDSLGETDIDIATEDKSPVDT
Chain of Cytochrome P450 1A2 (Homo sapiens) (P05177 whole entry, looked up): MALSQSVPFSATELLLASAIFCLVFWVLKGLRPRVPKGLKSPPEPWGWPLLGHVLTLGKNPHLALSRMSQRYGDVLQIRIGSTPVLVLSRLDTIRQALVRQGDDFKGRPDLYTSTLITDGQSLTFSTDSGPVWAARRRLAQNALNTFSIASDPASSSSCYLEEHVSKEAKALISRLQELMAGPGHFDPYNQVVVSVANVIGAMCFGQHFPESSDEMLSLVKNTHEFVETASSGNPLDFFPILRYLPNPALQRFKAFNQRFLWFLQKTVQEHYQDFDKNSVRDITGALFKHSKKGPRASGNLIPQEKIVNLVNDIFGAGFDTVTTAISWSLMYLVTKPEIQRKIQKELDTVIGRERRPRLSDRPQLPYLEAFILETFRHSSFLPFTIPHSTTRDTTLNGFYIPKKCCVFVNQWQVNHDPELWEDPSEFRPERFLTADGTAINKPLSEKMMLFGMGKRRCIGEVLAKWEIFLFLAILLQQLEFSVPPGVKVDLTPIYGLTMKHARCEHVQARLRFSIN
Chain of Ubiquitin carboxyl-terminal hydrolase 1 (Homo sapiens) (O94782 whole entry, looked up): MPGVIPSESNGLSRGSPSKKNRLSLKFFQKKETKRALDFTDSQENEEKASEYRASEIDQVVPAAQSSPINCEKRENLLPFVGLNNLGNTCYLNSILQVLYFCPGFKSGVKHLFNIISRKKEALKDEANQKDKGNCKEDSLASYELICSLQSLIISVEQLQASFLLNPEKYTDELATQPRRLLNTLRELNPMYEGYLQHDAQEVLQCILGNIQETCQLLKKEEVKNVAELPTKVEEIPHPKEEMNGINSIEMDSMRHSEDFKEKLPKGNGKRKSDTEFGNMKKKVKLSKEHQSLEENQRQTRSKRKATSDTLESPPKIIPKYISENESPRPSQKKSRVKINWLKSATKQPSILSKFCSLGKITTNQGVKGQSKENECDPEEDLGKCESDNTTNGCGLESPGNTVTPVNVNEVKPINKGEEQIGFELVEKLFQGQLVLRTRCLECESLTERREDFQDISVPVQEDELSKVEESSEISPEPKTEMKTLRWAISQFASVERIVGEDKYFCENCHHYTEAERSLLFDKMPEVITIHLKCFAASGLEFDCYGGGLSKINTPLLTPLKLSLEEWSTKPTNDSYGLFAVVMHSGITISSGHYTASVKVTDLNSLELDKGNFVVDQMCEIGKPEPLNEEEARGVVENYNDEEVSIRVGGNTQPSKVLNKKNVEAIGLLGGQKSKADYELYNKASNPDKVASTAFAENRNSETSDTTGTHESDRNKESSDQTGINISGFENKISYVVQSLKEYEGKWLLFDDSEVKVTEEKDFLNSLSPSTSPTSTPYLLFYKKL
Chain of Glucocorticoid receptor (Homo sapiens) (P04150 whole entry, looked up, the tested form may be a part): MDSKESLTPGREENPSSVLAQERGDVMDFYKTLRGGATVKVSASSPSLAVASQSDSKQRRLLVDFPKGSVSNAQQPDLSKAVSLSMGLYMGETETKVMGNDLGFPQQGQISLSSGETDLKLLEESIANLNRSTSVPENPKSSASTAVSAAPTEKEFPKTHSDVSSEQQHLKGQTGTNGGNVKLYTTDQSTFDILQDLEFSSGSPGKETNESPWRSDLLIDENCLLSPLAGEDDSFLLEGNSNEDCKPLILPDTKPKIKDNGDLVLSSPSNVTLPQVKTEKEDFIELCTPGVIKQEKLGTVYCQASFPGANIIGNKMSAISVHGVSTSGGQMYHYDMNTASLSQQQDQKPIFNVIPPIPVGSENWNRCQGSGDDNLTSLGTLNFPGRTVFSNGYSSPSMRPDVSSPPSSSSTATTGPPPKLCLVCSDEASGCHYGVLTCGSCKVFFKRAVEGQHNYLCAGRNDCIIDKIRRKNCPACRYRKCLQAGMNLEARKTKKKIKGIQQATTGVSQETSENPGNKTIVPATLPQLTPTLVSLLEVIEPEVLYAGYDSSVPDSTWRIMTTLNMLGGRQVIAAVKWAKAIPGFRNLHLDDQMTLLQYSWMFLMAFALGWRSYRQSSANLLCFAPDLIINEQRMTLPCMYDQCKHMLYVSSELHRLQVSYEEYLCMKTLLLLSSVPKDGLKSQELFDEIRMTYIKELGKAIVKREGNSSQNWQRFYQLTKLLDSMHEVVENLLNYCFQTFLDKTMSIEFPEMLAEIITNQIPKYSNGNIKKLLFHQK
Chain of Dual specificity protein kinase CLK4 (Homo sapiens) (Q9HAZ1 whole entry, looked up): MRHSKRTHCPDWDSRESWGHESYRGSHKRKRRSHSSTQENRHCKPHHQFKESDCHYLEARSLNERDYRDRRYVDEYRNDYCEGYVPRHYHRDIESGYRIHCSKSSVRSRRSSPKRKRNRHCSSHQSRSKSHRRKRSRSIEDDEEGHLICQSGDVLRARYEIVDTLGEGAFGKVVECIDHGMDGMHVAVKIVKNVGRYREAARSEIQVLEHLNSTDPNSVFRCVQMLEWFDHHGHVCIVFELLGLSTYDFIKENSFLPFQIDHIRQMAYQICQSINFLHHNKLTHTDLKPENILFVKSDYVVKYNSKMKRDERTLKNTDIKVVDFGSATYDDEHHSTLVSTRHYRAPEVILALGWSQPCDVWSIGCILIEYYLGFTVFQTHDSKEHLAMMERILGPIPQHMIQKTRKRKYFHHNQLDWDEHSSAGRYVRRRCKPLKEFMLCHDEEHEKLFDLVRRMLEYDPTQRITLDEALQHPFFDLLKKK
Chain of Cytochrome P450 3A4 (Homo sapiens) (P08684 whole entry, looked up): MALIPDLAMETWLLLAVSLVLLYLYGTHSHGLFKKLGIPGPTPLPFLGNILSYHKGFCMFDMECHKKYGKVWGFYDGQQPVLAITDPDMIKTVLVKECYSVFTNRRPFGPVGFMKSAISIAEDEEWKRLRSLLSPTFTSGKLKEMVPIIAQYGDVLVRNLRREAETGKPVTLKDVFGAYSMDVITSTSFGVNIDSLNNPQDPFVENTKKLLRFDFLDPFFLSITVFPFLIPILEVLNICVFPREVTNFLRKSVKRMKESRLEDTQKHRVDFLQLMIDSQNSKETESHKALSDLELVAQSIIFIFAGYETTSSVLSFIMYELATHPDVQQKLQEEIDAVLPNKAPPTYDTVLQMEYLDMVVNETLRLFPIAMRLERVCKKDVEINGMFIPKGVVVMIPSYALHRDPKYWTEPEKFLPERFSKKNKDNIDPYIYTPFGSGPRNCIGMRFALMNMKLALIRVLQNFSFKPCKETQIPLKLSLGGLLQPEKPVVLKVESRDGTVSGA
Chain of Lysosomal acid glucosylceramidase (Homo sapiens) (P04062 whole entry, looked up): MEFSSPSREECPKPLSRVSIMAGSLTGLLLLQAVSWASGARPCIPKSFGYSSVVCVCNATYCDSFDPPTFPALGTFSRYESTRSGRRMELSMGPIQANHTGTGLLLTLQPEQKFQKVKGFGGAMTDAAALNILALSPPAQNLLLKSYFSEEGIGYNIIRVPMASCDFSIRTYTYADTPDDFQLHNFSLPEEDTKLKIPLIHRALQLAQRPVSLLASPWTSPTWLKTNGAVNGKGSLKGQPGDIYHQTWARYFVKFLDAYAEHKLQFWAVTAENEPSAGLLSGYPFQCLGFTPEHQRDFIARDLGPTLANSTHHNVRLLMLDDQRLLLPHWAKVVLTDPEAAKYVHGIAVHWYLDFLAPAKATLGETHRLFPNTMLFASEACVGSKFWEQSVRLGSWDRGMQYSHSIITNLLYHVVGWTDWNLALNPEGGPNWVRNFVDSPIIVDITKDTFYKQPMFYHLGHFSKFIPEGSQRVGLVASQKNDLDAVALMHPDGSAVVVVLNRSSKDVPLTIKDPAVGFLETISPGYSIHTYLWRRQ
Chain of Cytochrome P450 2C9 (Homo sapiens) (P11712 whole entry, looked up): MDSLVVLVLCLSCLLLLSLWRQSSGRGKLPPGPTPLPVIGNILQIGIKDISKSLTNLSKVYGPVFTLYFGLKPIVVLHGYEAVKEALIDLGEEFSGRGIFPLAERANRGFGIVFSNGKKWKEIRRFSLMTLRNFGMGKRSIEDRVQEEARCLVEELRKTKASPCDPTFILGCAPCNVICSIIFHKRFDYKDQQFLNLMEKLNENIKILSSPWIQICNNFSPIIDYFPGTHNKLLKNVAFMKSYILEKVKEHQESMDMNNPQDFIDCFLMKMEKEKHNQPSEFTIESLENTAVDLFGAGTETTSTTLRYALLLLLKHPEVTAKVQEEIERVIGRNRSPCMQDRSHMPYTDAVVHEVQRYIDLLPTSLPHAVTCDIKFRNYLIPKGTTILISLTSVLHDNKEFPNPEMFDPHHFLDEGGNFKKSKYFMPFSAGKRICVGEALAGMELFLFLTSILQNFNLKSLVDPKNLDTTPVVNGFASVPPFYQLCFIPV

COc1ccc(CNc2nc(-c3cccc(NS(C)(=O)=O)c3)nc3ccccc23)c(OC)c1
inactive: Potency [2] > 46 µM | Potency [3] > 46 µM | Potency [4] | Potency [7] | Potency [8] | Potency [9] | Potency [10] | Potency [11] | outcome [12]
active: Potency [1] 15.8 µM | Potency [5] 0.158 µM | Potency [6] 2.51 µM

CN(C)c1ccc(-c2cncnc2-n2ccnc2)cc1
inactive: Potency [13] > 11.4 µM | activity change, negative = inhibition [14] -3.44% | activity change, negative = inhibition [15] 4.48% | activity, negative = inhibition [16] 10.2% | Potency [2] > 46 µM | Potency [3] > 46 µM | Potency [4] | Potency [17] | Potency [7] | Potency [11] | outcome [12]
active: Potency [1] 2.51 µM | Potency [6] 2.51 µM | Potency [18] 3.98 µM | Potency [8] 14.1 µM | Potency [9] 25.1 µM

COc1cccc(-c2nc(NCCNC(C)=O)c3ccccc3n2)c1
inactive: Potency [13] > 11.4 µM | activity change, negative = inhibition [14] -4.33% | activity change, negative = inhibition [15] 8.46% | activity, negative = inhibition [16] 3.51% | Potency [2] > 46 µM | Potency [3] > 46 µM | Potency [4] | Potency [17] | Potency [7] | Potency [11] | outcome [12]
active: Potency [1] 2.51 µM | Potency [19] 3.98 µM | Potency [8] 31.6 µM | Potency [9] 28.2 µM

COc1ccccc1-c1cc(NCc2cccs2)ncn1
active: Potency [1] 1.58 µM | Potency [8] 14.1 µM | Potency [9] 14.1 µM
inactive: Potency [13] > 11.4 µM | activity change, negative = inhibition [14] 0.573% | activity change, negative = inhibition [15] 9.61% | activity, negative = inhibition [16] -5.58% | Potency [2] > 46 µM | Potency [3] > 46 µM | Potency [4] | Potency [17] | Potency [7] | Potency [11] | outcome [12]

CCNc1ncc2nc(-c3cccs3)c(=O)n(CCc3ccccc3)c2n1
active: Potency [1] 10 µM | activity, negative = inhibition [16] 98% [activator] | Potency [20] 1 µM
inactive: Potency [2] > 9.22 µM | Potency [3] > 46 µM | Potency [4] | Potency [7] | Potency [8] | Potency [9] | Potency [10] | Potency [11] | outcome [12]

COCCn1c(=O)c(-c2cccc(C#N)c2)nc2cnc(N3CCOCC3)nc21
inactive: Potency [13] > 11.4 µM | activity change, negative = inhibition [14] -16.2% | activity change, negative = inhibition [15] -8.26% | activity, negative = inhibition [16] 3.4% | Potency [2] > 9.22 µM | Potency [3] > 46 µM | Potency [4] | Potency [17] | Potency [8] | Potency [9] | Potency [11] | outcome [12]
active: Potency [1] 10 µM

Reference: PubChem BioAssay (NCATS)
